tested on: CSNK2A2
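Further: kd values determined as follow-up on hits from a single-replicate KINOMEscan panel screen.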

Row | Structure (SMILES) | Kd [µM]
1 | Fc1cc(Cl)ccc1Nc1ccnc2cc(-c3ccc(CN4CCCCC4)o3)ccc12 [GW560116] | > 10
2 | Clc1cc(Cl)cc(Nc2ccnc(Nc3cc(Cl)cc(Cl)c3)n2)c1 [GSK175726] | > 10
3 | Cc1cccc(-c2nc(Nc3ccc4[nH]ncc4c3)c3ccccc3n2)n1 [GW857175] | 0.042
4 | COc1ccccc1CNC(=O)c1cc(C(=O)c2ccccc2C)c[nH]1 [GSK364507] | 5.1
5 | COc1cc2ncnc(Nc3ccc4nc(-c5ccccc5)[nH]c4c3)c2cc1OC.Cl [GW282450] | > 10
6 | Nc1ncnc2[nH]c(-c3ccccc3)nc12 [AH5015] | 1.1

tested on: DDR1

Row | Structure (SMILES) | Kd [µM]
7 | COC(=O)c1c(-c2ccccc2)c2cc(OC)ccc2c(=O)n1Cc1ccccc1 | 0.28
8 | Cl.O=C(Nc1cccc(-c2nn3ncccc3c2-c2ccnc(Nc3cccnc3)n2)c1)c1c(F)cccc1F [GSK312879] | 0.14
9 | Cc1ccc(NC(=O)Nc2cccc(Cl)c2)cc1-c1ccc(C(=O)Nc2ccncc2)cc1 [GSK1398468] | 0.076
10 | COC(=O)c1c(-c2ccccc2)c2cc(C(=O)O)ccc2c(=O)n1Cc1ccccc1 | 0.16
11 | Cc1ccc(NC(=O)Nc2cc(C(C)(C)C)nn2-c2ccccc2)cc1 [GSK1014915] | 1.3
12 | Cc1cccc(-c2nc(-c3ccc(S(C)(=O)=O)cc3)sc2-c2ccnc(NCCc3ccccc3)c2)c1 | 0.23
13 | CC(=O)Nc1nc2cnc(Nc3cc(NC(=O)c4cccc(CCC#N)c4)ccc3C)nc2s1 | > 10
14 | O=C(Nc1ccccc1)Nc1cccc(Oc2ccc3nccn3n2)c1 | 0.024

tested on: EGFR

Row | Structure (SMILES) | Kd [µM]
15 | Cl.O=C(Nc1cccc(-c2nn3ncccc3c2-c2ccnc(Nc3cccnc3)n2)c1)c1c(F)cccc1F [GSK312879] | 0.038
16 | Cl.NC(=O)c1cccc(Nc2nccc(Nc3ccc(Oc4cccc(Cl)c4)c(Cl)c3)n2)c1 [GW659008] | 0.12
17 | Cn1cncc1-c1ccc2ncnc(Nc3ccc(OCc4ccccc4)cc3)c2c1 [GW320571] | 0.049

tested on: T1, ERK4
T1 construct: gene MAPK4

Row | Structure (SMILES) | Kd [µM]
18 | O=C(Nc1n[nH]c2nc(-c3nccs3)c(Br)cc12)C1CCCC1 [SB-742609] | > 10
19 | CS(=O)(=O)c1ccc(-c2nc3n(c2-c2ccncc2)CCC3)cc1 [SKF-105942] | > 10
20 | Cc1cccc(-c2nc(C)cc(Nc3ccncc3)n2)n1 [GSK257997] | > 10
